Unmarked numbers belong to inactive results. Unless noted, how the calls were made is not given here.
Target: Homeobox protein Hox-A13 (Mus musculus) (UniProt Q62424)
Assay: disruptors of Hoxa13 oligonucleotide interaction – biochemical, fluorescence polarization, labeled oligonucleotide, primary screen (AID 1185)
Conditions: Hoxa13:DNA binding, 15 min, higher = more signal, called active from +8 up or from −8 down

Homeobox protein Hox-A13 (Mus musculus), sequence (Q62424 whole entry, looked up): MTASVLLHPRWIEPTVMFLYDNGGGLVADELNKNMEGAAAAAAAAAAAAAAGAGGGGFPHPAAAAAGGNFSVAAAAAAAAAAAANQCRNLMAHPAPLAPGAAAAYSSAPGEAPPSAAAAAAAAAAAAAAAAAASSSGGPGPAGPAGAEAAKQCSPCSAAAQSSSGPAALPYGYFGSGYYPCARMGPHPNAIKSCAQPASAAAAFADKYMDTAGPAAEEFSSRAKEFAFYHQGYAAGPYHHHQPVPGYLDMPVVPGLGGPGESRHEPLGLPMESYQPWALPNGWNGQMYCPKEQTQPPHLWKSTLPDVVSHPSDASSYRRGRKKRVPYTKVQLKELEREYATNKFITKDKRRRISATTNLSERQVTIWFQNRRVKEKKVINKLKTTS

SMILES | z-score
N#Cc1ccc(NN2C(C(O)c3ccc(I)cc3)C=CC3C(=O)N(c4ccccc4)C(=O)C32)cc1 (stereo unspecified) | -1.01
[N-]=[N+]=NCc1ccccc1[C@H]1OC(c2ccc(OCCCO)cc2)=N[C@@]1(Cc1ccccc1N=[N+]=[N-])C(=O)NCc1ccccc1 | -1.23
NC(=O)[C@H]1[C@@H]2C(=O)O[C@@H](c3ccccc3)[C@@H](c3ccccc3)N2[C@@H](c2ccc(O)cc2)[C@]12C(=O)Nc1ccc(C#CCCO)cc12 | -5.7
CO[C@H]1O[C@H](CO)[C@@H](OC(=O)CCc2ccccc2)[C@@H]2OC(=O)[C@H](Cc3cccc(Br)c3)C/C=C/C[C@@H](Cc3cccc(Br)c3)C(=O)O[C@@H]12 | -2.42
CCC1=C2CN(Cc3ccccc3Br)[C@@H]([C@@H](O)Cc3ccccc3)C2C=CCC1 (stereo partly specified) | -7.8
CC[C@@H]1C=C(C(=O)O)[C@H](c2ccccc2)N1S(=O)(=O)c1ccc([N+](=O)[O-])cc1 | -3.73
[N-]=[N+]=NCc1ccccc1C[C@]1(C(=O)N2CCCCC2)N=C(c2ccc(OCCCO)cc2)O[C@H]1c1ccccc1CN=[N+]=[N-] | 1.1
C=CC[C@]1(C(=O)OC)N=C(c2ccc(OCCCO)cc2)O[C@H]1c1ccccc1CN=[N+]=[N-] | -1.99
C=C[C@H](OC)[C@@H](OC(=O)Nc1ccc(SC)cc1)c1ccc(O)c(F)c1 | -2.14
O=C1C2C=CC(C(O)C(c3ccccc3)c3ccccc3)N(Nc3ccc([N+](=O)[O-])cc3)C2C(=O)N1c1ccccc1 (stereo unspecified) | -1.88

Test system: not listed separately
Assay: blockers of DNA damage checkpoint Chk1 activation – imaging, HeLa, hydroxyurea, phospho-Chk1 antibody, percent positive cells, primary screen (AID 1186)
Conditions: hydroxyurea-induced phospho-Chk1 immunofluorescence imaging, higher = more signal

SMILES | z-score
O=C1O[C@H](c2ccccc2)[C@H](c2ccccc2)N2[C@H]1[C@@H](C(=O)Nc1nc3ccccc3s1)[C@]1(C(=O)Nc3ccc(C#CC4(O)CCCCCC4)cc31)[C@H]2c1ccc(O)cc1 | 0.313
CCCC=C(CCC)[C@@H](NS(=O)(=O)c1cccc(C(F)(F)F)c1)c1ccc(C(=O)OC)cc1 | 0.0948
C=CC[C@@]1(C(=O)NCC(O)CO)N=C(c2ccc(OCCCO)cc2)O[C@@H]1c1ccccc1CN=[N+]=[N-] (stereo partly specified) | -0.691
Cc1ccccc1C(O)C1C=CC2C(=O)N(c3ccccc3)C(=O)C2N1Nc1ccc(C#N)cc1 (stereo unspecified) | -0.873
O=C1O[C@H](c2ccccc2)[C@H](c2ccccc2)N2[C@H]1[C@@H](C(=O)Nc1nc3ccccc3s1)[C@]1(C(=O)Nc3ccc(C#CC4=CCCCC4)cc31)[C@H]2c1ccccc1OCCO | 0.205
CCCNC(=O)[C@@H]1c2ccccc2C(=O)N(Cc2cc(F)cc(C(F)(F)F)c2)[C@H]1c1ccc(CO)cc1 | -0.438
COc1ccc(NN2C(C(O)c3cc(OC)c(OC)c(OC)c3)C=CC3C(=O)N(C4CCCCC4)C(=O)C32)cc1 (stereo unspecified) | 0.071
CCOC(=O)C[C@H]1[C@H](OC(=O)c2cc3ccccc3oc2=O)[C@@H](NC(=O)c2ccc3ccccc3c2)c2cc(OCCCO)ccc2N1C(=O)c1ccc2ccccc2n1 | -0.0364
O=C(NCc1ccccc1)c1ccc(Br)cc1[N+](=O)[O-] | 0.225
COc1ccc([Si](C)(C)[C@@H]2[C@@H](CCO)O[C@]3(C(=O)N(Cc4ccc(NC(=O)[C@H](C)O)cc4)c4ccccc43)[C@H]2C)cc1 | -1.42
COC(=O)C(CC#Cc1ccc2c(c1)[C@]1(C(=O)N2)[C@H](C(=O)N2CCCCCCC2)[C@H]2C(=O)O[C@H](c3ccccc3)[C@H](c3ccccc3)N2[C@@H]1c1ccc(O)cc1)C(=O)OC | -0.197
CCOC(=O)C[C@H]1[C@H](OC(=O)Cc2ccc3c(c2)OCO3)[C@@H](NC(=O)c2ccc3ccccc3c2)c2cc(OCCCO)ccc2N1C(=O)Cc1ccc(OC)cc1 | 0.407
COC(=O)[C@@]1(Cc2ccccc2N=[N+]=[N-])N=C(c2ccc(OCCCO)cc2)O[C@H]1c1ccccc1CN=[N+]=[N-] | -0.352
O=C1OCC=C[C@H]2OC34C=CCN(Cc5ccccc5)C(=O)[C@H]3N(CCCCCO)C(=O)[C@@H]4[C@@H]12 (stereo partly specified) | 0.729
Cc1ccc(S(=O)(=O)N2[C@@H](c3ccccc3)C(C(=O)O)=CC[C@H]2c2ccccc2)cc1 | -0.354
C=CC[C@@]1(C(=O)N2CCOCC2)N=C(c2ccc(OCCCO)cc2)O[C@@H]1c1ccccc1 | -0.648
[N-]=[N+]=NCc1ccccc1C[C@]1(C(N)=O)N=C(c2ccc(OCCCO)cc2)O[C@H]1c1ccccc1CN=[N+]=[N-] | -0.442
COCCCNC(=O)[C@@H]1c2ccccc2C(=O)N(CC23CC4CC(CC(C4)C2)C3)[C@H]1c1ccc(CO)cc1 | -0.546

SMILES | z-score
Cc1ccc(N2C(=O)c3ccccc3[C@@H](C(=O)NCc3ccccc3)[C@@H]2c2ccc(CO)cc2)nc1 | -0.639
O=C(CS)NCCCCCNC(=O)[C@H]1C[C@H]2C(=O)N3CCC[C@H]3C(=O)N2[C@H]1c1ccc(O)cc1 | 0.23
CC(C)[Si]1(C(C)C)OCc2cc(C3CC3)nc(-c3ccccc3)c21 | -0.37
COCC(=C=CC[C@H](O)c1ccc(OCCO)cc1)C[C@H](O)c1ccccn1 | -0.215
C=CCNC(=O)[C@H]1[C@@H]2C(=O)O[C@@H](c3ccccc3)[C@@H](c3ccccc3)N2[C@@H](c2ccccc2OCCO)[C@]12C(=O)N(C(=O)OCCOC)c1ccc(C#CCC(C(=O)OC)C(=O)OC)cc12 | -0.263
COC(=O)[C@H]1[C@@H]2COc3ccccc3[C@H]2N[C@H]1C(=O)OC | -0.953
C=CC[C@]1(C(=O)N2CCCCC2)N=C(c2ccc(OCCCO)cc2)O[C@H]1c1ccccc1N=[N+]=[N-] | -0.135
C=CCNC(=O)[C@@H]1[C@H]2C(=O)O[C@H](c3ccccc3)[C@H](c3ccccc3)N2[C@H](c2ccc(OCCO)cc2)[C@@]12C(=O)N(C(=O)OCCOC)c1ccc(C#CC3(O)CCCCCC3)cc12 | -0.0211
N#Cc1ccc(NN2C(C(O)c3ccc(I)cc3)C=CC3C(=O)N(c4ccccc4)C(=O)C32)cc1 (stereo unspecified) | -0.308
[N-]=[N+]=NCc1ccccc1[C@H]1OC(c2ccc(OCCCO)cc2)=N[C@@]1(Cc1ccccc1N=[N+]=[N-])C(=O)NCc1ccccc1 | -0.0872
NC(=O)[C@H]1[C@@H]2C(=O)O[C@@H](c3ccccc3)[C@@H](c3ccccc3)N2[C@@H](c2ccc(O)cc2)[C@]12C(=O)Nc1ccc(C#CCCO)cc12 | -0.0158
CO[C@H]1O[C@H](CO)[C@@H](OC(=O)CCc2ccccc2)[C@@H]2OC(=O)[C@H](Cc3cccc(Br)c3)C/C=C/C[C@@H](Cc3cccc(Br)c3)C(=O)O[C@@H]12 | -0.962
CCC1=C2CN(Cc3ccccc3Br)[C@@H]([C@@H](O)Cc3ccccc3)C2C=CCC1 (stereo partly specified) | -0.0994
CC[C@@H]1C=C(C(=O)O)[C@H](c2ccccc2)N1S(=O)(=O)c1ccc([N+](=O)[O-])cc1 | -0.0036
[N-]=[N+]=NCc1ccccc1C[C@]1(C(=O)N2CCCCC2)N=C(c2ccc(OCCCO)cc2)O[C@H]1c1ccccc1CN=[N+]=[N-] | -0.0016
C=CC[C@]1(C(=O)OC)N=C(c2ccc(OCCCO)cc2)O[C@H]1c1ccccc1CN=[N+]=[N-] | -0.0854
C=C[C@H](OC)[C@@H](OC(=O)Nc1ccc(SC)cc1)c1ccc(O)c(F)c1 | -1.07
O=C1C2C=CC(C(O)C(c3ccccc3)c3ccccc3)N(Nc3ccc([N+](=O)[O-])cc3)C2C(=O)N1c1ccccc1 (stereo unspecified) | 0.349
